Results taken from PubChem BioAssay (EPA / NIEHS).
Active and inactive are the calls of the source. How the source made its calls: active means hit-call score of the fitted dose curve at least 0.9, where 1 is the maximum; inactive means score below 0.9.

Experiments:
[1] = Tanguay_ZF_120hpf_ANY: Oregon State University Tanguay Lab 120 Hour Post-fertilization zebrafish Assay for Any Mortality and Malformation (AID 2284404)
Procedure, shortened: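 Dechorionated Tropical 5D wild-type embryos, one per well from 6 hpf, static exposure in sealed, dark plates at 28C until 120 hpf, 0.64% DMSO final. Brightfield scoring of mortality and malformations as binary presence/absence, pooling 13 morphology endpoints.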

[2] = CCTE_Padilla_ZF_Score.Craniofacial: CCTE's 144 Hour Post-fertilization zebrafish Assay Score for Craniofacial Malformation, Padilla Lab (AID 2284405)
Procedure, shortened: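 Craniofacial defects were scored at 6 dpf by two blinded observers using stereomicroscopy. Exposure of wild-type embryos began at 6–8 hpf in sealed wells of 10% Hanks' solution at 26C, with chemical removed by rinsing at 5 dpf.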

[3] = CCTE_Padilla_ZF_Score.Edema: CCTE's 144 Hour Post-fertilization zebrafish Assay Score for Edema Malformation, Padilla Lab (AID 2284406)
Procedure, shortened: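 Edema scored at 6 dpf by two blinded observers under a stereo microscope, in single outbred wild-type larvae exposed from 6-8 hpf in sealed wells (Hanks', 26C, 14:10 h light) and chemical-free after a 5 dpf rinse.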

[4] = CCTE_Padilla_ZF_Score.Spine: CCTE's 144 Hour Post-fertilization zebrafish Assay Score for Spine Malformation, Padilla Lab (AID 2284407)
Procedure, shortened: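 Spine malformation scored at 6 dpf by two independent blinded observers under stereomicroscope, after static sealed exposure from 6–8 hpf at 26C in Hanks' solution with rinse on 5 dpf. Positive-direction fit against DMSO control.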

[5] = CCTE_Padilla_ZF_Score.Swim_bladder: CCTE's 144 Hour Post-fertilization zebrafish Assay Score for Swim Bladder Malformation, Padilla Lab (AID 2284408)
Procedure, shortened: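 Swim bladder inflation scored at 6 dpf by two blinded observers under a stereo microscope. Exposure ran from 6–8 hpf in sealed wells of 10% Hanks' at 26C, with rinsing at 5 dpf; DMSO served as baseline.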

[6] = CCTE_Padilla_ZF_Score.Position: CCTE's 144 Hour Post-fertilization zebrafish Assay Score for Position, Padilla Lab (AID 2284409)
Procedure, shortened: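 Wild-type zebrafish embryos (with chorions) exposed singly from 6–8 hpf in sealed wells of Hanks' solution at 26C, rinsed at 5 dpf. At 6 dpf, blinded assessors scored abnormal water-column position by brightfield stereomicroscopy, relative to DMSO.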

[7] = CCTE_Padilla_ZF_Score.Living: CCTE's 144 Hour Post-fertilization zebrafish Assay Score for Viability, Padilla Lab (AID 2284410);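 further: larval death at 6 dpf judged by absent heartbeat or coagulation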
Procedure, shortened: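 Mortality at 6 dpf, judged as absent heartbeat or coagulation by two blinded observers, after sealed static exposure beginning at 6–8 hpf at 26C. Larvae were rinsed free of chemical at 5 dpf, and activity was fitted relative to DMSO.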

[8] = CCTE_Padilla_ZF_Score.General: CCTE's 144 Hour Post-fertilization zebrafish Assay Score for General Malformation, Padilla Lab (AID 2284411)
Procedure, shortened: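 Malformation, death and hatching were scored at 6 dpf by two blinded observers under a stereo microscope. Embryos were dosed singly from 6-8 hpf in sealed plates of 10% Hanks' at 26C and rinsed on 5 dpf; DMSO baseline.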

[9] = CCTE_Padilla_ZF_Score.Tail: CCTE's 144 Hour Post-fertilization zebrafish Assay Score for Tail Malformation, Padilla Lab (AID 2284414)
Procedure, shortened: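 Tail malformations were scored at 6 dpf by two blinded assessors under a stereo microscope. Chorionated embryos had been exposed from 6-8 hpf in sealed wells of 10% Hanks' at 26 C, then rinsed free of chemical at 5 dpf.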

[10] = CCTE_Padilla_ZF_Score.Blood_pooling: CCTE's 144 Hour Post-fertilization zebrafish Assay Score for Blood Pooling, Padilla Lab (AID 2284415)
Procedure, shortened: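 Blood pooling was scored at 6 dpf under a stereo microscope by two blinded assessors, fitted upward against DMSO. Single embryos were dosed at 6–8 hpf in 10% Hanks', kept sealed at 26C (14:10 h cycle) and rinsed at 5 dpf.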

[11] = CCTE_Padilla_ZF_Score.Any: CCTE's 144 Hour Post-fertilization zebrafish Assay Score for Any Mortality or Malformation, Padilla Lab (AID 2284416)
Procedure, shortened: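 Wild-type zebrafish embryos with chorions, one per well in 10% Hanks' from 6–8 hpf, dosed in sealed plates at 26 C, 14:10 h light:dark; rinsed at 5 dpf; blinded scoring at 6 dpf for death or malformation, versus DMSO.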

[12] = tested on: TTR (gene 7276); assay: CCTE_GLTED_hTTR_0.125uM: CCTE's human Transthyretin (hTTR) Inhibition Assay, with 0.125uM TTR, Great Lakes Toxicology and Ecology Division (GLTED) Lab (AID 2284431);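 further: hits lower the fluorescence signal relative to DMSO baseline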
Procedure, shortened: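 Cell-free displacement of ANSA probe from 0.125uM TTR after 2 h incubation with chemical. Fluorescence read at 380 nm excitation/475 nm emission; loss of signal relative to DMSO indicates T4-site displacement.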

Measured: AC50

CO[Si](C)(CCC(F)(F)C(F)(F)C(F)(F)C(F)(F)C(F)(F)C(F)(F)F)OC
not listed: [12]
inactive: all other assays above

CN(C(=O)C(F)(F)C(F)(F)C(F)(F)F)[Si](C)(C)C
not listed: [12]
inactive: all other assays above

O=C(O)C(F)(F)C(F)(F)C(F)(F)OC(F)(F)F
not listed: [12]
inactive: all other assays above

NC(=O)C(F)(F)C(F)(F)C(F)(F)C(F)(F)C(N)=O
not listed: [12]
inactive: all other assays above

CCN(CC)c1ccc(C=O)cc1
inactive: [8]

O=C(Cl)C(F)(F)C(F)(F)C(F)(F)C(F)(F)C(F)(F)C(F)(F)C(F)(F)F
active: [3] 86.8 µM | [11] 86.8 µM
not listed: [1] | [12]
inactive: all other assays above

O=C(Cl)C(F)(F)C(F)(F)C(F)(F)C(F)(F)C(F)(F)C(F)(F)F
active: [3] 76.8 µM | [8] 76.8 µM | [11] 76.8 µM
not listed: [1] | [12]
inactive: all other assays above

O=C(O)CCC(F)(F)C(F)(F)C(F)(F)C(F)(F)C(F)(F)C(F)(F)C(F)(F)F
not listed: [12]
inactive: all other assays above

CN1CN(C)CN(C)C1
inactive: [8]

CCCCCCCC/C=C\CCCCCCCC(=O)N(C)CC(=O)O
active: [12] 3.75 µM

O=C(c1ccccc1)c1ccc(O)cc1O
inactive: [8]
active: [12] 0.0464 µM

CCN=c1cc2oc3cc(NCC)c(C)cc3c(-c3ccccc3C(=O)OCC)c-2cc1C
active: [12] 32.2 µM

C[Si](Cl)(Cl)CCC(F)(F)C(F)(F)C(F)(F)C(F)(F)C(F)(F)C(F)(F)F
not listed: [12]
inactive: all other assays above

OCC(F)(F)C(F)(F)C(F)(F)CO
not listed: [12]
inactive: all other assays above

NCC(F)(F)C(F)(F)C(F)(F)C(F)(F)C(F)(F)C(F)(F)F
active: [3] 75.3 µM | [8] 75.3 µM | [11] 75.3 µM
not listed: [1] | [12]
inactive: all other assays above

C=C(C)C(=O)OCC(F)(F)C(F)(F)C(F)(F)C(F)F
active: [11] 30 µM
not listed: [1] | [12]
inactive: all other assays above

FC(F)(F)C(F)(F)C(F)(F)CC1CO1 (stereo not given)
not listed: [12]
inactive: all other assays above

CC(C)CCCC(C)CCO (stereo not given)
inactive: [8]

NC(=O)C(F)(F)C(F)(F)C(F)(F)C(F)F
not listed: [12]
inactive: all other assays above

NCC(F)(F)C(F)(F)C(F)(F)C(F)(F)C(F)(F)C(F)(F)C(F)(F)C(F)(F)F
active: [7] 32.4 µM | [11] 32.9 µM
not listed: [1] | [12]
inactive: all other assays above

C=CC(=O)OCC(F)(F)C(F)(F)C(F)(F)COC(=O)C=C
active: [1] 5.92 µM | [7] 10 µM | [11] 8.95 µM
not listed: [12]
inactive: all other assays above

c1ccc(C[P+](c2ccccc2)(c2ccccc2)c2ccccc2)cc1
inactive: [8]

O=C(O)CCC(F)(F)C(F)(F)C(F)(F)F
active: [11] 77.1 µM
not listed: [12]
inactive: all other assays above

O=S(=O)(Cl)C(F)(F)C(F)(F)C(F)(F)C(F)(F)C(F)(F)C(F)(F)C(F)(F)C(F)(F)F
active: [3] 33.5 µM | [4] 88.8 µM | [5] 12.1 µM | [6] 81.7 µM | [7] 88.8 µM | [11] 12.1 µM
inactive: [1] | [2] | [8] | [9] | [10]

O=C(O)C(F)(F)C(F)(F)C(F)(F)OC(F)(C(F)(F)F)C(F)(F)F
not listed: [12]
inactive: all other assays above

O=C(O)C(F)(F)C(F)(F)C(F)(F)C(F)(F)C(F)(F)C(F)(F)C(F)F
not listed: [1] | [12]
inactive: all other assays above

NC(=O)C(F)(F)C(F)(F)C(F)(F)F
not listed: [12]
inactive: all other assays above

Nc1cc([N+](=O)[O-])cc(Cl)c1O
inactive: [8]

O=C(O)C(F)(F)OC(F)(F)C(F)(F)OC(F)(F)C(F)(F)OC(F)(F)F
not listed: [1] | [12]
inactive: all other assays above

CCN=C1C=CC(=C(c2ccc(N(CC)CC)cc2)c2ccc(N(CC)CC)cc2)c2ccccc21
active: [12] 1.85 µM

CCC(Cc1c(I)cc(I)c(N)c1I)C(=O)O (stereo not given)
active: [12] 2.1 µM
